PREPL inh – inhibitors of human prolyl oligopeptidase-like enzyme PREPL. 320,000 tested, 0.68% active. recombinant PREPL, fluorescence polarization activity-based probe. Q4J6C6. inhibition, % at 5.96 µM
LYPLA2 inh – LYPLA2 (human) inhibition in PME1 counter-screen; O95372; inhibition, % at 5.9 µM; recombinant LYPLA2, FP-Rh probe fluorescence polarization; 320,000 tested, 0.38% active;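 active = inhibition above the screen-wide mean plus 3 SD, limit set per campaign, cut at about 26% in these data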
Target sequence (O95372 whole entry, looked up): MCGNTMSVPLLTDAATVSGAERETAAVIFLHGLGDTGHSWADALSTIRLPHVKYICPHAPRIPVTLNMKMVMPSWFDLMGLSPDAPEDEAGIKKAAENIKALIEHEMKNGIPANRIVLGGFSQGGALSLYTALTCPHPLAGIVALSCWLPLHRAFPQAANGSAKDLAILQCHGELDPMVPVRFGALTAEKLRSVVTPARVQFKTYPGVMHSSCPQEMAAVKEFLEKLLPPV
LYPLA1 counter – blocks human lysophospholipase 1, a PME1 counter-screen. recombinant LYPLA1, FP-Rh probe fluorescence polarization. inhibition, % at 5.9 µM. 320,000 tested, 0.16% active. AID 2174;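 active = inhibition above the mean of all tested compounds plus 3 SD, set per campaign, cut at about 14% in these data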;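 note: inhibitors block serine hydrolase probe labeling of LYPLA1 so polarization falls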
PME-1 inh – PME-1 (human) inhibition. recombinant PME-1, FP-Rh probe fluorescence polarization. Q9Y570. 320,000 tested, 0.53% active. inhibition, % at 5.9 µM;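 active = inhibition above the campaign mean of all compounds plus 3 SD, cut at about 26% in these data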;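 note: competitive labeling of PME-1 active site by serine hydrolase directed probe; inhibitors block probe labeling so polarization falls and inhibition rises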
Target sequence (Q9Y570 whole entry, looked up): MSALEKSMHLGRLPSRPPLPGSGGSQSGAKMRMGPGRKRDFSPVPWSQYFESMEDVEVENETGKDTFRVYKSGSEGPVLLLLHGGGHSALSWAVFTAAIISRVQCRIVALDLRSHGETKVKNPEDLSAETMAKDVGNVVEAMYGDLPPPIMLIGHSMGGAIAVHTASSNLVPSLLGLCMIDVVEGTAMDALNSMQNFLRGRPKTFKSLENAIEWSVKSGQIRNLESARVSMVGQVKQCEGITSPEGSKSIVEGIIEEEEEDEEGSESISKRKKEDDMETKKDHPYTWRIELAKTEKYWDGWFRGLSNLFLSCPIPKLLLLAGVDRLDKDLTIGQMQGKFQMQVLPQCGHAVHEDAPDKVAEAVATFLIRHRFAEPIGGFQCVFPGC
Fam108B inh – blocks mouse Fam108B hydrolase in RBBP9 counter-screen; inhibition, % at 9.51 µM; recombinant Fam108B, FP-Rh probe fluorescence polarization; 300,000 tested, 0.33% active;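 active = inhibition above the screen mean inhibition plus 3 SD, computed separately per campaign, cut at about 18% in these data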;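 note: inhibitors lower polarization as less probe binds the enzyme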
PREPL confirm – confirmation of human PREPL enzyme inhibitors; shares compounds with PREPL inh; recombinant PREPL, fluorescence polarization activity probe; inhibition, % at 5.96 µM; 2,000 tested, 67% active; AID 2803
Of the large screens only hits and unclear results are named; the others gave an inactive call (follow-up assays come after a bar, where shown). In the library only some 1.3% were active in any assay of this set; here they are far more common. Cut-off read from the data, not from the text of the source, unless noted: active = inhibition above about 43%; inactive = the rest.

O=C(N/N=C1\CCCc2c1[nH]c1ccc(Cl)cc21)c1ccncc1	PREPL inh 45.4 | PREPL confirm 55.1
CC(=O)Nc1cccc(OCCCNC(=O)c2ccc(C(C)(C)C)cc2)c1	none
O=C(Nc1ccc2c(c1)OCCO2)c1cccc2nc3ccccc3nc12	PREPL inh 49 | PREPL confirm 60
C#Cc1ccc([C@@H]2C=C(C(=O)N3CCOCC3)O[C@H](OCc3ccc(CO)cc3)C2)cc1	PREPL inh 45 | PREPL confirm 44
CC1(C)CCCN(Cc2c(O)ccc3c(=O)c(-c4nc5ccccc5s4)c(N)oc23)C1	PREPL inh 43.6 | PREPL confirm inactive
CCOc1ccc(CO/N=C/c2c(C)[nH]c(=O)[nH]c2=O)cc1	none
CCCCN1C(=N)N([C@@H](C)CN2CCC[C@H]2CN2C(N)=NC[C@H]2CC(C)C)C[C@H]1[C@H](C)CC	PREPL inh 47.0 (no result: LYPLA2 inh, LYPLA1 counter, PME-1 inh, Fam108B inh) | PREPL confirm inactive
COc1cccc(CC(=O)Nc2ccc(S(=O)(=O)N3CCCCC3)cc2)c1	none (no result: LYPLA2 inh, LYPLA1 counter, PME-1 inh, Fam108B inh)
O=C(N/N=C/c1ccc(OCc2ccccc2)cc1)c1cc[n+](Cc2ccccc2)cc1	PREPL inh 53 | PREPL confirm inactive
CCOC(=O)C1CCCN(C(=O)CCc2nnc(-c3ccc(C(C)=O)s3)o2)C1 (stereo not drawn)	none
O=C(Oc1ccc(OC(=O)c2ccco2)c(S(=O)(=O)c2ccc(Br)cc2)c1)c1ccco1	PREPL inh 94 | PREPL confirm 93
Cc1[nH]c2ccc(C(=O)NCCCN3CCCC3)cc2c1C	none
CC1=CC(C)(C)Nc2ccc(OC(=O)CCN3C(=O)c4ccccc4C3=O)cc21	PREPL inh 79 | PREPL confirm 78
Cc1cc(Cl)ccc1OC(C)C(=O)Nc1ccc([N+](=O)[O-])cn1 (stereo not drawn)	none
O=C(OCc1cncs1)c1ccccc1	none
COCCCNC(=O)c1c(NC(=O)c2cccs2)sc2c1CCCC2	PREPL inh 43.7 | PREPL confirm inactive
CC1CC(C)CN(C(=O)CN(C)S(=O)(=O)c2ccc3c(c2)c(=O)n(C)c(=O)n3C)C1 (stereo not drawn)	none
CCC[C@@H](CN1CCC[C@H]1CN1C(N)=NC[C@H]1CC(C)C)N1C[C@@H]([C@H](C)CC)N(CCCC2CCCC2)C1=N	PREPL inh 45.9 (no result: LYPLA2 inh, LYPLA1 counter, PME-1 inh, Fam108B inh) | PREPL confirm 45.2
CCn1c(=O)c(C(=O)Nc2ccc(C)cc2C)c(O)c2ccccc21	PREPL inh 46.9 | PREPL confirm inactive
CCOC(=O)C1C(c2ccc(C(=O)O)cc2)NC(=O)NC1(O)C(F)(F)F (stereo not drawn)	none
CC1(COS(N)(=O)=O)CCCCC1	none
COc1ccc(NC(=O)c2c3c(nc4ccccc24)CCC3)cc1S(=O)(=O)N1CCOCC1	none
N#Cc1cccc(NC(=O)Cn2c3[n+](c4ccc(C(F)(F)F)cc42)CCCCC3)c1	none
O=C(C1=C[C@H](c2ccc(C(F)(F)F)cc2)C[C@H](OCc2ccc(CO)cc2)O1)N1CCCCCCC1	none
COCCn1c(=N)c(C(=O)NCCc2ccc(OC)cc2)cc2c(=O)n3cccc(C)c3nc21	none
Nc1ccc2ncccc2c1N	PREPL inh 47.5 | PREPL confirm 46.0
O=C1CN(C(=O)c2ccc(F)cc2)c2ccccc2N1	none
Nc1nc(-c2ccccc2)c(N=Nc2ccccc2Cl)s1	PREPL inh 61.4 | PREPL confirm 62.2
COc1cccc(CNC(=O)c2ccc(NC(=O)CC3SC(N4CCCC4)=NC3=O)cc2)c1 (stereo not drawn)	none (no result: Fam108B inh)
CCCOc1ccc(C(F)(F)F)cc1NC(=O)C1CC(=O)N(Cc2ccco2)C1 (stereo not drawn)	none (no result: Fam108B inh)
Cc1c(CCOC(=O)c2cccc([N+](=O)[O-])c2)sc[n+]1CC(=O)c1ccccc1	PREPL inh 51 | PREPL confirm inactive
Cc1ccc(NC2=C/C(=N/S(=O)(=O)c3cccs3)c3ccccc3C2=O)cc1	none
c1ccc2c(c1)CCN(c1nc3cc4c(cc3s1)OCCO4)C2	PREPL inh 48 | PREPL confirm inactive
Nc1cc([N+](=O)[O-])cc2oc(-c3ccccc3)cc12	PREPL inh 52.8 | PREPL confirm 54.3
Cc1ccc(S(=O)(=O)c2cc(OC(=O)c3ccco3)ccc2OC(=O)c2ccco2)cc1	PREPL inh 86 | PREPL confirm 77
COc1ccc(OC)c(Nc2nc(NCCCN(C)C)nc(N)c2[N+](=O)[O-])c1	PREPL inh 47 | PREPL confirm inactive
Cc1ccc(CNC(=O)c2ccc3c(=O)[nH]c4c(C(=O)NCC5CCCO5)sc(=S)n4c3c2)cc1 (stereo not drawn)	PREPL inh 44 | PREPL confirm 46
O=c1oc2c3c4c(cc2c(C(F)(F)F)c1CCN1CCOCC1)CCCN4CCC3	PREPL inh 54.8 | PREPL confirm 60.6
N#C/C(=C\c1ccc(OC(=O)c2cccs2)cc1)c1nc2ccccc2[nH]1	PREPL inh 55 | PREPL confirm inactive
O=C(c1cccc([N+](=O)[O-])c1)N1CCN(c2ccc(Cl)cc2)CC1	PREPL inh 51.4 | PREPL confirm inactive
O=C(NC1CCCCC1)c1ccc(-c2cccc([N+](=O)[O-])c2)o1	none
O=C(NCCc1ccccc1)c1ccc2c(c1)S(=O)(=O)c1cc(Cl)ccc1C2=O	PREPL inh 56 (no result: Fam108B inh) | PREPL confirm inactive
CC(C)N(C(=O)COC(=O)c1ccc(O)cc1)C(C)C	none
NC(=O)c1c(NC(=O)c2cccs2)sc2c1CCCCCC2	none
Nc1c(C(=O)NCc2ccc(F)cc2)c2nc3ccccc3nc2n1CCCN1CCOCC1	PREPL inh 61.2 | PREPL confirm 46.4
CCOC(=O)c1ccccc1NC(=O)c1c(O)c2ccccc2n(CC)c1=O	none
O=C(Nn1nnnc1Nc1ccccc1)C12CC3CC(CC(C3)C1)C2	none
CC(C)NC(=O)c1ccc(NC(=O)CC2SC(N3CCCCC3)=NC2=O)cc1 (stereo not drawn)	PREPL inh 80.3 (no result: Fam108B inh) | PREPL confirm inactive
O=C(C[C@H]1C/C=C\CC[C@@H](Cc2ccc(F)cc2)C(=O)OC[C@H]2CCCN2C1=O)N[C@@H](CO)Cc1ccccc1	PREPL inh 53 (no result: LYPLA2 inh, LYPLA1 counter, PME-1 inh, Fam108B inh) | PREPL confirm 54
O=C(COC(=O)C1CC1)Nc1ccc(Cl)cc1Cl	none (no result: Fam108B inh)
Cc1ccn2c(NC3CCCC3)c(-c3ccccn3)nc2c1	PREPL inh 72.0 | PREPL confirm 68.8
Cc1[nH]c2ccc(C(=O)NCCCN3CCCCCC3)cc2c1C	PREPL inh 46.1 | PREPL confirm inactive
C[C@H]1CN([C@@H](C)CO)C(=O)Cc2cc(NS(C)(=O)=O)ccc2O[C@@H]1CN(C)Cc1ccc(Cl)c(Cl)c1	PREPL inh 47 (no result: LYPLA2 inh, LYPLA1 counter, PME-1 inh, Fam108B inh) | PREPL confirm inactive
COc1ccc(-c2cn(Cc3ccc(C(N)=O)cc3)c(CCN)n2)cc1	PREPL inh 46 | PREPL confirm inactive
CN(C)C=Nc1nonc1-c1ccccc1	none
O=C(NCc1ccccc1)c1ccc2c(=O)n(CC3CCCO3)c(=S)[nH]c2c1 (stereo not drawn)	none
COc1ccc(-c2nc3ccccn3c2NC2CCCCC2)cc1SC1CCCCC1	none
O=C(C[C@H]1C/C=C\CC[C@H](Cc2ccc(F)cc2)C(=O)OC[C@H]2CCCN2C1=O)N[C@@H](CO)Cc1ccccc1	PREPL inh 61 (no result: LYPLA2 inh, LYPLA1 counter, PME-1 inh, Fam108B inh) | PREPL confirm 53

Screens as filed in PubChem.
